Avidin fluor – compound fluoresces at 488/530 nm on avidin beads; compound fluorescence 488/530 nm, flow cytometry; hits give high values; fluorescence (KMESF) at 10 µM; 220,000 tested, 0.38% active; AID 1775; in the data active means fluorescence above about 47
GSH fluor – compound fluoresces at 488/530 nm on GSH beads | 190,000 tested, 0.25% active | fluorescence (KMESF) at 10 µM | GSH beads flow cytometry, compound fluorescence 488/530 nm; hits give high values; in the data active means fluorescence above about 89;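 further: glutathione beads carrying GST-tagged Bcl family fusion proteins plus one bare bead set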
RGS16-Gao – modulates binding between human RGS16 and Galphao | O15492+P09471 | 220,000 tested, 0.38% active | bead-based flow cytometry RGS16-Galphao binding, fluorescence; actives lie on both sides | AID 1441 | binding response (% of control), % at 10 µM; call rule not given here;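 further: Galphao activated by GDP with aluminum fluoride before binding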
RGS8-Gao reg – human RGS8-Galphao interaction regulation; 220,000 tested, 0.34% active; response (percent of control binding), % at 10 µM; AID 1423; P09471; multiplexed bead flow cytometry, RGS8-Galphao binding; actives lie on both sides; in the data active means response below about 60% or above about 140%; inactive means in between;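 further: Galphao activated as the GDP aluminium fluoride complex binding bead-coupled RGS8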
Target sequence (P09471 whole entry, looked up): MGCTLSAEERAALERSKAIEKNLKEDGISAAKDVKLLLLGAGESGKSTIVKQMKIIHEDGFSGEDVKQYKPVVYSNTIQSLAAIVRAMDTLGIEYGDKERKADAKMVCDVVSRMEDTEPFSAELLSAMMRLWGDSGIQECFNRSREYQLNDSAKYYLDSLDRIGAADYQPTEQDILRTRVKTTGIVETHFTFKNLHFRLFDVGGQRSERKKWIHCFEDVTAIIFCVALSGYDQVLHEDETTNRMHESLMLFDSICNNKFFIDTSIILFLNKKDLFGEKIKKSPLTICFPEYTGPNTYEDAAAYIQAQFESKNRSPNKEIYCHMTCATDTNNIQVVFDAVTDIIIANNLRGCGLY
RGS4-Gao reg – human RGS4-Galphao interaction regulation. P09471. Multiplexed bead flow cytometry, RGS4-Galphao binding; actives lie on both sides. binding response (% of control), % at 10 µM. 220,000 tested, 0.33% active. AID 1415; in the data active means binding response below about 49% or above about 150%; inactive means in between;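 further: fluorescent Galphao activated with aluminum fluoride binding bead-coupled RGS4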
RGS7-Gao – regulators of human RGS7-Galphao interaction; Multiplexed bead flow cytometry, RGS7-Galphao binding; actives lie on both sides; binding response (% of control), % at 10 µM; 220,000 tested, 0.35% active; AID 1439; in the data active means binding response below about 49% or above about 150%; inconclusive means no clear call, values can overlap the other calls; inactive means in between;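 further: fluorescent Galphao held in activated GDP-AlF4 state binding bead-coupled RGS7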
Of the large screens only hits and unclear results are named; the others gave an inactive call. A selection: hits, their analogues and other compounds. The true share with any hit is near 1.2%.

CCOC(=O)CSc1nc2c(c(=O)n(C)c(=O)n2C)n1CCCc1ccccc1	GSH fluor 269
Cn1c2ccccc2c2ncn(CCN3CCOCC3)c(=O)c21	GSH fluor 253
Cc1cc(C(C)(C)C)nc2[nH]n(-c3ccccc3)c(=O)c12	none
CCc1cccc(NC(=O)c2ccc3c(=O)n4c(nc3c2)CCCCC4)c1	RGS7-Gao inconclusive (no result: GSH fluor)
O=c1c2ccccc2c2ccccc2c(=O)n1CC1CCCO1 (configuration not stated)	GSH fluor 252
Cc1ccc(NC(=O)CN2C(=O)N/C(=C/c3cc(C)n(-c4ccc(C(=O)O)cc4)c3C)C2=O)cc1	none
O=C(C1CCC(CNS(=O)(=O)c2cccc3nsnc23)CC1)N1CCN(c2ccccn2)CC1 (configuration not stated)	none
CN1CCCC(OC(=O)c2cc(Cl)ccc2Cl)C1 (configuration not stated)	GSH fluor 258
Cc1nnc(N(Cc2ccco2)C(=O)c2ccc(C#N)cc2)s1	GSH fluor 110
C[C@]12CCC(O)CC1CCC1C2CC[C@]2(C)C(c3cc(C(F)(F)F)n[nH]3)CCC12 (some centres not stated)	RGS7-Gao inconclusive (no result: GSH fluor)
Cc1cc(C(=O)OCC(=O)NC2CCCCC2)c(C)o1	none
COC(=O)Nc1cc([N+](=O)[O-])ccc1OC	none
COc1cc(S(=O)(=O)N(Cc2cccs2)CC2CCCO2)ccc1-n1cnnn1 (configuration not stated)	Avidin fluor 50
O=C(Nc1c(C(=O)Nc2cccc3ccccc23)cnn1-c1ccccc1)c1ccco1	GSH fluor 99
CS(=O)(=O)c1ccc2nc(NC(=O)c3cccs3)sc2c1	Avidin fluor 56
CSc1nc2ccc(NS(=O)(=O)c3ccc4c(c3)OCCO4)cc2s1	GSH fluor 262
Cc1cc(C)c(S(=O)(=O)Nc2ccccc2C(=O)OCC(=O)NCc2ccccc2)c(C)c1	none
Cc1nc(N2CCN(c3ccccc3)CC2)[nH]c(=O)c1CCC(C)C	RGS7-Gao inconclusive
O=C(O)c1ccc(N2C(=O)Nc3ccccc3N2O)cc1	none
CC(C)N(Cc1ccccc1)C(=O)Cn1c(=O)cnc2ccccc21	Avidin fluor 49, RGS7-Gao inconclusive (no result: GSH fluor)
N#C/C(=C/Nc1ccccc1)c1ccsc1	Avidin fluor 51
Cc1nc2ccccc2c(=O)n1/N=C/c1ccccc1	none
CCc1nnc(NC(=O)C2CCCN2C(=O)Nc2ccccc2)s1 (configuration not stated)	none
COc1ccc(N2C(=O)C(CC(=O)O)S/C2=C\C(C)=O)cc1 (configuration not stated)	GSH fluor 251
COc1cccc2cc(C(=O)N3CCCCC3C)c(=O)oc12 (configuration not stated)	GSH fluor 120
CCN=C1S/C(=C\c2ccc(OC)c(OCC)c2)C(=O)N1CC	GSH fluor 106
O=[N+]([O-])c1ccc(N/N=C/c2ccc[nH]2)cc1	none
COc1ccc(/C=N/OCC(=O)N2CCCC2)c(OC)c1	none
Cc1cc(NC(=O)CN2C(=O)NC(C)(c3ccc(OC(F)F)cc3)C2=O)no1 (configuration not stated)	Avidin fluor 48
CCOC(=O)c1ccccc1NC(=O)Cn1cnc2c1c(=O)n(C)c(=O)n2C	RGS16-Gao -15, RGS8-Gao reg 7.8, RGS4-Gao reg -24, RGS7-Gao -8.2
COc1ccc(OC)c(-c2c3cc(O)c(=O)cc-3oc3cc(O)c(O)cc23)c1	GSH fluor 274, RGS16-Gao 17, RGS8-Gao reg 36, RGS4-Gao reg 39, RGS7-Gao 4.7
O=C(c1cnn(C(=O)c2cccc(S(=O)(=O)N3CCOCC3)c2)c1)c1ccccc1O	RGS7-Gao inconclusive
COc1cccc(C(=O)NNC(=O)Cc2cccs2)c1	none
Cc1cc(C)n(-c2ncnc3sc(C)c(C)c23)n1	Avidin fluor 53
COC(=O)c1ccc(C2c3c(oc4ccc(Cl)cc4c3=O)C(=O)N2CCN2CCOCC2)cc1 (configuration not stated)	RGS7-Gao inconclusive (no result: GSH fluor)
CCOC(=O)C1=C(C)OC(N)=C(C(=O)OCC)C1c1ccncc1 (configuration not stated)	GSH fluor 244
COc1ccc(-c2nc(-c3ccccc3)nc(N3CCN(C)CC3)c2C#N)cc1	Avidin fluor 51
Cc1ccc(S(=O)(=O)Nc2nc(C)c(NC(=O)OCCCl)s2)cc1	Avidin fluor 62
CCOc1ccccc1N1C(=O)CC(Nc2ccc(N3CCOCC3)cc2)C1=O (configuration not stated)	GSH fluor 245
